Experimental findings from paper PMC7819943, “Rice protein-binding microarrays: a tool to detect cis-acting elements near promoter regions in rice” are described below.

Whole data set: some 35,000 sequences, median “fluorescence intensity (a.u.)” near 10,000, cut for the highest 2% near 52,000. This excerpt belongs to a sample that is enriched for the highest values.

In the experiment the target is T1, OsWOX13 (Oryza sativa, UniProt Q5QMM3 1-267).
T1 sequence: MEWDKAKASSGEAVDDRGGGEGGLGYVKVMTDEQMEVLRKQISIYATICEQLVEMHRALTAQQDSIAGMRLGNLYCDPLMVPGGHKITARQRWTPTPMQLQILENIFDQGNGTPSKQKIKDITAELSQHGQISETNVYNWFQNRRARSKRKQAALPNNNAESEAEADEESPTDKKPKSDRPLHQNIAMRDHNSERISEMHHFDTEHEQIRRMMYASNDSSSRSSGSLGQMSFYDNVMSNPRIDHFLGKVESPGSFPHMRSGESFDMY
The experiment can be described thus: protein-binding microarray (RPBM); PBS, 2% BSA, 51.3 ng/ul salmon testes DNA, 50 uM zinc acetate, 200 nM TF, 25 C, 1 h; high values mean tight binding. Particulars: protein: recombinant; tags: N-terminal polyhistidine and DsRed monomer fusion (pET32a); label: CyDye5-dUTP incorporated in the synthesized complementary strand; 3' TTTTT single-stranded linker to array surface; dsDNA, one strand shown. The method in brief:
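Binding signal is defined as the fluorescence intensity of each feature in arbitrary units, read on an Axon 4000B scanner. Transcription factors with N-terminal polyhistidine and DsRed fusions came from E. coli BL21-CodonPlus and were purified on Ni–NTA. They were incubated at 200 nM for 1 h at 25 °C on a custom Agilent array that had been made double-stranded with Cy5-dUTP, with 50 µM zinc acetate present, and the array was washed.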
Regarding “TAGAAGTTTGATTGAAATTGAAACGATATGATGGAAAAGTCGGAGTCACCTAGTGCAG”, the binding signal was 44500 fluorescence intensity (a.u.).

As for “TACCATGATTGGGCTGCAACTAAATTGACAGGTCAGCCATCGGAGTCACCTAGTGCAG”, the binding signal was 60400 fluorescence intensity (a.u.).

Regarding “GCTCCAATTTAATTTCAAAATGAATTTATATATTCATTGTCGGAGTCACCTAGTGCAG”, the binding signal is 14100 fluorescence intensity (a.u.).

Turning to “ACAAAACCAACTAATTAGGCAGGCAGCCATTTACCTCCATCGGAGTCACCTAGTGCAG”, the binding signal was 5480 fluorescence intensity (a.u.).

In the case of “GTGATTTTGTTAAACTTAGGCTGCTTGTTTCATCAATTGCCGGAGTCACCTAGTGCAG”, the binding signal was 3740 fluorescence intensity (a.u.).

As for “GTTTAATTAAAATCCACCAACAATGACAATTTAATAGGTGCGGAGTCACCTAGTGCAG”, the binding signal is 32300 fluorescence intensity (a.u.).

In the case of “TCCACAATTTGCTAATCATATTTCTGTTGATAATGATAATCGGAGTCACCTAGTGCAG”, the binding signal was 7820 fluorescence intensity (a.u.).

For “TCCCATTGATTTGATCCAGCTAATTAATTAATTCGATCCACGGAGTCACCTAGTGCAG”, the binding signal was 49900 fluorescence intensity (a.u.).

Regarding “TTTGGATTGATCATGGTCATTTGTACTTTTGTAGTCTTTACGGAGTCACCTAGTGCAG”, the binding signal was 21500 fluorescence intensity (a.u.).

On to “AAATTAAATTGCCCGGATCAATGGCTACAAATACCCCATGCGGAGTCACCTAGTGCAG”, for which the binding signal is 15200 fluorescence intensity (a.u.).

For “TCACAATAGATAATTTATTCACTGAAAATTTTAGTTTTGGCGGAGTCACCTAGTGCAG”, the binding signal was 11100 fluorescence intensity (a.u.).

In the case of “ACAATTTGATTGCTTCCTTTCAACATTGTGGTTGGTGATCCGGAGTCACCTAGTGCAG”, the binding signal was 30500 fluorescence intensity (a.u.).

In the case of “ATAATTTGCTAATACTTAATTAATCACGTGTTAATGGATCCGGAGTCACCTAGTGCAG”, the binding signal was 36600 fluorescence intensity (a.u.).

For the sequence “GTTTGATTGGAGCAATGTCTCAATGGGTGAGAAGATGAGGCGGAGTCACCTAGTGCAG”, the binding signal was 54300 fluorescence intensity (a.u.).

For the sequence “GAATCTATTAAGCCTAATTAATCCGTTATTATAGCAAATACGGAGTCACCTAGTGCAG”, the binding signal was 6470 fluorescence intensity (a.u.).

Take “CCGCACCTAAATTGATTGATTATTAATTTAACTGCCGCTCCGGAGTCACCTAGTGCAG”: the binding signal was 65500 fluorescence intensity (a.u.).

In the case of “TTTACTAAGCAATCAAGATAACCTGATGTGCCTATCCATCCGGAGTCACCTAGTGCAG”, the binding signal is 10200 fluorescence intensity (a.u.).

As to “GTAAACTGCAATCAATCAGCCATTAAAATCTCATGCTCTGCGGAGTCACCTAGTGCAG”, the binding signal was 60000 fluorescence intensity (a.u.).

On to “CAAGATAATTACAAGTTTATAAAACAAACTACTACAGGGACGGAGTCACCTAGTGCAG”, for which the binding signal was 27200 fluorescence intensity (a.u.).

Take “TAAACATCTGATTAGCTAAAAGTGTTTAATTAGATTTCCACGGAGTCACCTAGTGCAG”: the binding signal is 21800 fluorescence intensity (a.u.).

For the sequence “ATTATTAATTTAATAGTATTGTAGTGATTCAGAGTACTAGCGGAGTCACCTAGTGCAG”, the binding signal is 19200 fluorescence intensity (a.u.).

On to “ACGTTTAATTACGGGAAACCGGCTAAAACCCACCACACATCGGAGTCACCTAGTGCAG”, for which the binding signal is 6640 fluorescence intensity (a.u.).

“TCTAAACATATCCAGATAAATTATTCTGAGATGAGTCTCACGGAGTCACCTAGTGCAG”: the binding signal is 3670 fluorescence intensity (a.u.).

For “GCTAATTGCAATTTTGGCCGTCCATAAAGAGCTTGCGGCCCGGAGTCACCTAGTGCAG”, the binding signal is 52900 fluorescence intensity (a.u.).

On to “GGAGTGATTAAATTAGTTAATTAGTTAATAATCCCATTGACGGAGTCACCTAGTGCAG”, for which the binding signal was 56800 fluorescence intensity (a.u.).

With “TTTAGTATATAATAGATAGATAGATAGAAGATTTGTACTACGGAGTCACCTAGTGCAG”, the binding signal is 4500 fluorescence intensity (a.u.).

In the case of “GTCATAATTTGAAATTCAAATTTAAACTATTCAAACAAAGCGGAGTCACCTAGTGCAG”, the binding signal was 23300 fluorescence intensity (a.u.).

Consider “TTGATTTGATTGGGTTGGTTCCAAATTATATTCTGTGATTCGGAGTCACCTAGTGCAG”, for which the binding signal was 57600 fluorescence intensity (a.u.).

With “CCATTGATTATAATTAAAGACTGTTAGGCAATTGACACAACGGAGTCACCTAGTGCAG”, the binding signal was 54000 fluorescence intensity (a.u.).

On to “ATAATTATTATGTCTGGTAGGATAGGATTTAGATGGTAAGCGGAGTCACCTAGTGCAG”, for which the binding signal was 5670 fluorescence intensity (a.u.).

Take “CCCTAATCCCATTTAATCAGCACAGCTTCTTAATTACTCCCGGAGTCACCTAGTGCAG”: the binding signal was 6810 fluorescence intensity (a.u.).

As for “CTAATTTTATGGTTAATGGACACGATTTAATCTAGACTCTCGGAGTCACCTAGTGCAG”, the binding signal was 13800 fluorescence intensity (a.u.).

Take “GAATAACAGACATATCATATTTGTTGCCTCCTGGTGGCTACGGAGTCACCTAGTGCAG”: the binding signal is 7840 fluorescence intensity (a.u.).

Consider “TCCTTGCTAACAAATCAACCAATTTGTCCATTCCCTATGTCGGAGTCACCTAGTGCAG”, for which the binding signal is 3440 fluorescence intensity (a.u.).

“TCTAATTTATTAGAGCGCCACATGACGGCTTGAGAGCGTTCGGAGTCACCTAGTGCAG”: the binding signal is 19200 fluorescence intensity (a.u.).

In the case of “TGCTGTAATTACTTTTCTGTAATTTGGATTAATCCTTCGCCGGAGTCACCTAGTGCAG”, the binding signal was 40800 fluorescence intensity (a.u.).

As for “AACGCAATCAGTGGGAGATCAATCGCAAAATCACCATCATCGGAGTCACCTAGTGCAG”, the binding signal was 11000 fluorescence intensity (a.u.).

In the case of “GCATCGGAATTTTGGATGTGATTGCCTGCATCGGATGGATCGGAGTCACCTAGTGCAG”, the binding signal was 18200 fluorescence intensity (a.u.).

As to “GTTAATTTAATTGAAATTTAAATTTAAATCAATCTGCATTCGGAGTCACCTAGTGCAG”, the binding signal was 57600 fluorescence intensity (a.u.).

Consider “CTGTGATAATCTGTCTTCCTGTGATACCAGCACTGTTTCCCGGAGTCACCTAGTGCAG”, for which the binding signal was 3340 fluorescence intensity (a.u.).

With “ACTAATGACGGATTAATTAGGCTTAATAAATTCGTCTCGCCGGAGTCACCTAGTGCAG”, the binding signal is 51500 fluorescence intensity (a.u.).

As for “AGTCGAGTCAACTTAATTAACTTAACTTCAACCGTCGCTACGGAGTCACCTAGTGCAG”, the binding signal is 5940 fluorescence intensity (a.u.).
